GRK2 aptamer HTS: blocks RNA aptamer binding to human GRK2. P25098. bead flow cytometry, FAM-aptamer displacement from GRK2. inhibition of aptamer binding, % at 10 µM. 330,000 compounds, 0.59% hits;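 active means inhibition of aptamer binding above 40%, roughly 3 SD of noise, on plates passing a quality check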;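 further: median bead fluorescence of bound FAM aptamer so fluorescent compounds give negative values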
ANO1 block: mouse TMEM16A channel inhibition, primary screen; AID 588511; HEK293 TMEM16A/YFP iodide influx fluorescence, ionomycin; normalized B-score (activity score, 25-100; higher = stronger inhibition) at 10 µM; 310,000 compounds, 1.2% hits;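 active means ratio plate-corrected score three or more library SD toward inhibition, starting fluorescence score within five deviations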;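 further: score derived from kinetic fluorescence span divided by baseline fluorescence per well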
NOD2-RIPK2 inh: inhibitors of human NOD2-RIPK2 interaction; inhibition, % at 4.98 µM; AID 624267; CHO BLA complementation NOD2-RIPK2, CCF4 ratio; O43353; 360,000 compounds, 0.38% hits; in the data active means inhibition above about 21%;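 further: 0% = vehicle only and 100% = reference blocker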
TLR9-MyD88 block: blocks human TLR9 binding to MyD88; inhibition, % at 4.98 µM; 340,000 compounds, 0.21% hits; Q9NR96+Q99836; AID 504734; CHO BLA complementation TLR9-MyD88, CCF4 FRET ratio;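 active means inhibition above the mean over all tested compounds plus 3 SD, cut at about 21% in these data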;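 further: 0% = DMSO only wells and 100% = clavulanate BLA inhibitor control wells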
TMEM16A act: activators or potentiators of mouse TMEM16A chloride channel | Q8BHY3 | HEK293 TMEM16A/YFP-H148Q/I152L, iodide quench fluorescence; hits give low values | B-score at 10 µM | 340,000 compounds, 0.3% hits | AID 623877;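 active means fluorescence-ratio B-score plate-corrected deviation score at least 3 library SD below zero, with starting fluorescence score within 5 deviations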;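 further: channel opened by trigger with iodide after compound preincubation; score built on the fluorescence ratio of max minus min over baseline; more negative score means more quench and so TMEM16A activation or potentiation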
TLR4 MyD88 comp: TLR4-MyD88 interaction inhibition in cells; HeLa CL3-4 TLR4/MyD88 BLA complementation, FRET ratio; inhibition, % at 8.4 µM; 200,000 compounds, 0.18% hits; in the data active means inhibition above about 25%;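 further: 0% = vehicle and 100% = reference inhibitor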
Numbers without * were called inactive; i = inactive; · = no result given. Most compounds without a hit are left out; they make up all but 2.2% or so of the library.

SMILES	GRK2 aptamer HTS	ANO1 block	NOD2-RIPK2 inh	TLR9-MyD88 block	TMEM16A act	TLR4 MyD88 comp
Cc1ccc(Cl)cc1N1CCN(C(=O)CSc2nnc3n2C(C)(C)Cc2ccccc2-3)CC1	0	100*	2	-3	i	-10
O=C(CNC(=O)/C=C/c1ccco1)N=Nc1c(O)[nH]c2ccccc12	50*	i	6	-13	i	·
Cc1ccc(NC(=O)COc2cccc(C)c2C)cc1S(=O)(=O)N1CCCCCC1	1	i	1	7	i	·
O=c1c(C(c2ccccc2)c2c(O)sc3ccccc3c2=O)c(O)sc2ccccc12	4	100*	-3	-8	i	-5
COc1cc(C(=O)NC(=S)NNC(=O)[C@H]2C[C@@H]2c2ccccc2)cc(OC)c1OC	2	25*	-1	-3	i	·
Cc1ccc(-c2onc3ccc(C4(C)OCCO4)cc23)cc1	1	i	3	-7	i	-5
OC[C@@H]1CN(Cc2ccc3c(c2)OCO3)C[C@H](n2cnc3c(NCc4ccncc4)ncnc32)O1	·	·	-1	·	·	·
O=C(NC1CCCc2ccccc21)c1ccccc1 (stereo unspecified)	2	i	0	-2	i	-14
O=C1NC(=O)/C(=C\c2ccccc2OCc2ccccc2)S1	3	i	-6	-15	i	-16
COc1cc(C(=O)NS(=O)(=O)c2ccccc2C)ccc1Cc1cn(C)c2ccc(NC(=O)OC3CCCC3)cc12	1	100*	·	·	·	·
O=C(NCc1cccnc1)C12CC3CC(CC(Cl)(C3)C1)C2	0	i	-10	-12	i	·
COc1ccc(CCNc2nc(-c3ccccn3)cs2)cc1OC	4	i	-3	3	-6.2*	·
N=C(SC1CC(=O)N(c2ccc(F)cc2)C1=O)N1N=C(c2ccccc2)CC1c1ccccc1 (stereo unspecified)	0	i	-2	-3	i	1
Cc1ccc(S(=O)(=O)N2[C@@H](c3cccc(Cl)c3)C(C(=O)O)=CC[C@H]2c2cccc(C)c2)cc1	3	25*	-9	-4	i	·
CCOC(=O)N1CCN(Cc2cc(=O)oc3cc4c(cc23)CCC4)CC1	1	i	-14	-6	-14*	-8
COc1ccc(C(C)=O)cc1CSc1ccc2c(c1)OCCO2	2	i	-6	2	i	·
COc1ccc(C(=O)NCCc2nnc3ccc(SCC(=O)Nc4ccccc4F)nn23)cc1	3	i	-9	4	i	·
O=C(O)c1ccc(Cl)c2c1C1C=CCC1C(c1ccccn1)N2 (stereo unspecified)	47*	i	·	·	·	-4
COc1cccc(-c2nnn(CC(=O)Nc3ccc(C)cc3C)n2)c1OC	0	25*	-9	1	i	13
COc1ccc2c(c1)[n+](=O)c(C(C)=O)c(C)n2[O-]	0	i	1	2	i	0
Cc1ccc(CN2CCC(CNC(=O)c3ccc(NC(=O)C4=CSCCO4)cc3)CC2)cc1	0	i	9	-2	-27*	·
COc1ccc(-c2nc3ccccc3n2Cc2ccccc2)cc1	2	i	-5	-13	i	10
CCN(CC)S(=O)(=O)c1ccc2oc(C(=O)O)c(C)c2c1	2	i	-8	-7	i	-15
COCCN(C(=O)CSc1nc2ccccc2c(=O)n1CC(C)C)c1c(N)n(Cc2ccccc2)c(=O)[nH]c1=O	0	i	-7	2	i	-6
O=c1cc(N2CCCCC2)c(-c2ccccc2)nn1Cc1c(Cl)cccc1Cl	1	25*	0	8	-26*	3
SMILES	GRK2 aptamer HTS	ANO1 block	NOD2-RIPK2 inh	TLR9-MyD88 block	TMEM16A act	TLR4 MyD88 comp
CC(C)(C)OC(=O)C[C@H]1C/C=C\C[C@H](CC(=O)N(CCO)Cc2ccccc2)C(=O)NCCOC1=O	3	·	-16	-4	i	·
Cc1ccc(NC2=CC(=O)CC(C)(C)C2)cc1C	0	i	1	-1	i	2
CC(C)(C)c1ccc(-c2nnc(SCC(=O)c3ccc4c(c3)OCCO4)o2)cc1	0	100*	1	-5	i	-4
CC(Oc1ccc(Cl)cc1Cl)C(=O)Nc1ccc(S(=O)(=O)Nc2cnc3ccccc3n2)cc1 (stereo unspecified)	2	100*	·	·	·	12
CC(=O)NCCOc1nc(N2CCCCC2)nc(N2CCCCC2)n1	2	i	8	3	-7*	-10
O=C1C=C(c2ccc(CO)cc2)C[C@@H](c2ccc(F)cc2)C1	·	·	2	10	·	·
CS(=O)(=O)N1CCN(c2ccccc2NC(=O)Cc2ccc(Cl)cc2)CC1	0	i	3	4	-25*	3
COc1ccc(C(=O)NNC(=S)NC(=O)C(C)(C)C)cc1	1	25*	-7	-3	i	-3
O=C1OC[C@H](Cc2ccc3c(c2)OCO3)/C1=C\c1ccc2c(c1)OCO2	3	25*	-12	-1	i	·
Cc1ccccc1C(=O)N1CCN(c2ccccn2)CC1	45*	i	-5	-4	i	8
COc1ccc(C(=O)Oc2ccc(/C=N/NC(=O)Cc3ccc([N+](=O)[O-])cc3)cc2)cc1	85*	i	0	-8	i	-2
C[C@@H]1CN([C@@H](C)CO)C(=O)c2ccccc2-c2ccccc2CO[C@@H]1CN(C)S(=O)(=O)c1ccc(C(F)(F)F)cc1	·	·	5	-3	·	·
O=[N+]([O-])c1ccc(Oc2ccc(S(=O)(=O)N3CCCCC3)cc2)cc1	0	25*	-1	-11	i	9
Cc1ccnc(NC(=O)c2cccc(S(=O)(=O)N3CCN(c4ccccc4)CC3)c2)c1	0	i	-1	3	i	·
COc1ccccc1NS(=O)(=O)c1cc(-c2cc(C)no2)ccc1OC	0	100*	8	0	i	·
COC(=O)CS(=O)(=O)c1nnc([C@H](Cc2ccccc2)NC(=O)OC(C)(C)C)o1	0	i	46*	-2	i	8
O=C(NNC1CC(=O)N(c2ccccc2)C1=O)c1cccnc1 (stereo unspecified)	0	i	6	6	i	·
COc1ccc(-[n+]2c(C)cc(/C=C3\Sc4ccccc4N3C)cc2C)cc1	79*	i	0	8	i	20
Cc1nn(-c2ccc(C(F)(F)F)cn2)c(C)c1Oc1ccccc1O	2	i	-2	2	-34*	1
O=C(Nc1ccc(F)cc1)c1ccc2snnc2c1	0	i	-2	-5	i	·
O=C(COC(=O)c1cc(Cl)ccc1O)Nc1ccccc1C(=O)NC1CC1	1	·	-11	-2	i	·

Screening results (PubChem BioAssay)
